# Screening data: PubChem BioAssay, National Center for Advancing Translational Sciences (NCATS)
# IL1B secr inh – blocks inflammasome-driven IL-1 beta release | 360,000 compounds, 4.7% hits | THP-1 LPS/ATP IL-1B secretion, AlphaLISA, 16 h; stronger effect = lower value | AID 743279 | activity change, % at 57.5 µM; in the data active means activity change below about -50%; inconclusive means mostly about -30% to -49%
#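 THP-1 cells pretreated 1 hr with compounds (up to 57.5 uM final), then stimulated with LPS (250 ng/mL final) plus ATP (1.25 mM final); secreted IL-1B measured by AlphaLISA after 16 hr, decreased signal indicating inhibition.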
# S-ASM inh – blocks human secretory acid sphingomyelinase; placental ASM, HMU-PC fluorogenic substrate, 60 min; P17405; 340,000 compounds, 0.006% hits; Potency, µM (highest dose often 57.5 µM), hits mostly inhibitors; AID 504937
# Target sequence (P17405 47-631 limits assumed): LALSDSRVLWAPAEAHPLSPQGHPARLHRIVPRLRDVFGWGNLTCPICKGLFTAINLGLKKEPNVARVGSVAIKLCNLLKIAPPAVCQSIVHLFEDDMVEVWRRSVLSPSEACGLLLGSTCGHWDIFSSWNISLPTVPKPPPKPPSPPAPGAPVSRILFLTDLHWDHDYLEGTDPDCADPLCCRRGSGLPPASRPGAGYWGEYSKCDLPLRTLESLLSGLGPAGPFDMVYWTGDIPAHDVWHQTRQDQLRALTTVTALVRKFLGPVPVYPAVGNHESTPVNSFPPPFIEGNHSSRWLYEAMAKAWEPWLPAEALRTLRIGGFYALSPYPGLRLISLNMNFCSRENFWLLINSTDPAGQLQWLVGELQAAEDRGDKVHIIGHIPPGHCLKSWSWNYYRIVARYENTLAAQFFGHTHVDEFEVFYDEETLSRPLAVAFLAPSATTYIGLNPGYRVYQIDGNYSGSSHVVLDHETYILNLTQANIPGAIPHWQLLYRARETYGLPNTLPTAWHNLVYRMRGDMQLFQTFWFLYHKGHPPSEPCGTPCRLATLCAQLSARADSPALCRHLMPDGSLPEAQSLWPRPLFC
#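 Steps: dispense placental human ASM, pin compound, wait 10 min at room temperature, add HMU-PC0 substrate at 9 uM final, incubate 60 min at 37 °C, add stop solution raising pH to 10, read fluorescence.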
# DT40 TDP1 no CPT – qHTS for Inhibitors of human tyrosyl-DNA phosphodiesterase 1 (TDP1): qHTS in cells in absence of CPT; Potency, µM (top dose mostly 46.2 µM), usual class: inhibitors; AID 686978, 2013; DT40 Tdp1-/- hTDP1 cells, no CPT, ATP luminescence, 48 h; 420,000 compounds, 15% hits; further: nearly all actives have a fitted effect of over 55% in size
#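 No-CPT arm: Tdp1-/-;hTDP1 DT40 cells (400/well) plus compounds, incubated ≥48 hr at 37 °C. Readout CellTiter-Glo luminescence.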
# HepG2 viability – counter-screen for TGF-b inhibitors: cytotoxicity in HepG2 cells; Potency, µM (titrated, usually from 46.1 µM), hits mostly cytotoxic; 410,000 compounds, 0.76% hits; HepG2 CAGA-GFP viability, ATP luminescence, 18 h; AID 588856
#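 CellTiter-Glo luminescence gave cytotoxicity after 18 hours at 37 degrees C. The cells were HepG2 CAGA-GFP in 1% FBS DMEM, stimulated with 500 pg/mL TGF-beta after compound addition. %Activity was normalised to no-cell wells (complete cell-killing) and DMSO (no toxicity), and curves were fitted and classified.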
# TDP1 cell CPT – growth inhibition of DT40 Tdp1-/-;hTDP1 cells with camptothecin (screen for TDP1 inhibitors); chicken DT40 Tdp1-/-;hTDP1 cells + 20 nM CPT, ATP luminescence, 48 h; Potency, µM (top dose mostly 46.2 µM), most hits filed as inhibitors; 420,000 compounds, 12% hits; AID 686979; further: nearly all actives have a fitted effect of over 55% in size
#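 Chicken DT40 Tdp1-/- cells complemented with human TDP1, 400 cells/well, exposed to compounds plus 20 nM camptothecin for at least 48 h at 37 C; viability read as ATP content by CellTiter-Glo luminescence.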
# TGFb inhibitor – inhibitors of TGF-b signaling. 410,000 compounds, 1.2% hits. HepG2 CAGA-GFP TGF-b/SMAD3 reporter, GFP fluorescence, 18 h; TGF-beta stimulated, 500 pg/mL final. Potency, µM (titrated, usually from 46.1 µM), actives largely listed as inhibitors; further: nearly all actives have a fitted effect of over 65% in size
#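 First, reporter cells (HEPG2 CAGA-GFP) rested 2 h at 37 degrees C. Next, compounds were pinned in and TGF-beta added to 500 pg/mL final. After 18 h, GFP was imaged per cell and summed per well.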
# Hits are given with their value; i = inactive; ? = inconclusive; nt = not tested or not shown; [ ] = dose if it differs, or a comment. Only some compounds are listed: those with a hit (about 19% of all), similar ones and a draw of the others. Unless noted, the call rests on the fitted dose curve; in most records, active means well fitted curve in the direction sought with a large enough effect; inconclusive means small, poorly fitted or top-dose-only effect, or another doubt; inactive means no such curve, though single readings can be large; an effect the other way counts as inactive or inconclusive.
SMILES,IL1B secr inh,S-ASM inh,DT40 TDP1 no CPT,HepG2 viability,TDP1 cell CPT,TGFb inhibitor
CC(=O)Nc1cccc(-c2ccnc3c2CC(C(=O)NCc2cccs2)O3)c1 (configuration not stated),i,nt,0.651µM,i,0.92µM,i
CCOC(=O)NC1(Nc2cccc(Cl)c2)Oc2ccccc2O1,i,i,23.1µM,i,?,i
CC(C)n1c(SCC(=O)N2CCCCC2)nc2c1c(=O)n(C)c(=O)n2C,i,i,i,i,i,i
Cn1c(=O)c2c(-c3ccccc3)n(-c3cc([N+](=O)[O-])ccc3N)cc2n(C)c1=O,i,nt,?,i,?,i
CCN1C/C(=C/c2cccc([N+](=O)[O-])c2)C(=O)/C(=C/c2cccc([N+](=O)[O-])c2)C1,-106,i,0.73µM,i,0.58µM,?
CCC(c1nnnn1Cc1ccco1)N1CCN(C(=O)c2ccco2)CC1 (configuration not stated),i,i,i,i,i,i
COc1ccc(-c2nc(-c3ccccc3)c(-c3cc([N+](=O)[O-])ccc3C)[nH]2)cc1OC,i,i,18µM,i,23µM,i
CC1CCCN(c2nc3c(c(=O)n(C)c(=O)n3C)n2CCSc2nc3ccccc3s2)C1 (configuration not stated),i,i,18µM,i,16µM,i
Cc1ccc(CN(C(=O)COc2ccc(C(C)(C)C)cc2)C2CCS(=O)(=O)C2)o1 (configuration not stated),nt,nt,21µM,i,?,nt
CC(c1ccccc1)N(CC(=O)NC1CCCCC1)S(=O)(=O)c1cccc(C(F)(F)F)c1 (configuration not stated),-62.3,i,16.4µM,i,?,?
CC(=O)Nc1cc(C(C)(C)C)c(O)c(C(C)(C)C)c1,i,i,i,i,i,i
c1ccc2c(c1)CC(N1CCCCC1)c1ccccc1S2 (configuration not stated),i,i,?,i,?,i
COc1ccc(Oc2nc3c(c(=O)n(C)c(=O)n3C)n2C)cc1,i,i,i,i,?,i
O=C(C(Cc1ccccc1)n1cccc1)N1CCN(c2ccccc2)CC1 (configuration not stated),i,i,25.9µM,i,23.1µM,i
CCN1CC(C)(C)N(C(=O)c2ccccc2)CC1(C)C,i,i,i,i,i,i
Cc1ccc(S(=O)(=O)N2CCN(Cc3ccco3)CC2)cc1C,i,i,i,i,i,i
C[C@]12c3[nH]c4ccccc4c3CCN1C(=O)C(CC(=O)NCc1cccc(C(F)(F)F)c1)C[C@@H]2C(=O)N1CCOCC1 (some centres not stated),?,i,?,i,?,i
C=CC1=C(C(=O)O)N2C(=O)[C@@H](NC(=O)/C(=N/OCC(=O)O)c3csc(N)n3)[C@H]2SC1 (stereo in doubt),nt,nt,i,nt,i,nt
CCc1nc2c(OCc3cc(Cl)cc(Cl)c3)cccn2c1N(C)C(=O)Nc1ccccc1OC,i,nt,?,i,23µM,?
O=C(Nc1cccc(S(=O)(=O)N2CCCC2)c1)c1cccc(S(=O)(=O)N2CCOCC2)c1,i,i,?,i,?,i
CCOc1ccc(OCCC(=O)N(CC)CC(=O)Nc2c(F)cccc2F)cc1,i,i,i,i,i,?
O=C1CCC[C@@H]2C=C[C@H](c3ccc(Br)cc3)[C@H]3CCN1[C@@H]32,i,nt,18µM,nt,?,nt
COc1ccc(-n2nc(C(=O)NCC(=O)N3CCC(C(N)=O)CC3)c3ccccc3c2=O)cc1,i,i,i,i,i,i
COc1cccc(CNS(=O)(=O)c2c(C(=O)N3CCCC3)c(C)n(C)c2C)c1,i,i,i,i,i,i
O=C(c1ccc2c(c1)N(Cc1ccc(Cl)cc1)C(=O)c1ccccc1S2(=O)=O)N1CCC(Cc2ccccc2)CC1,nt,nt,18µM,i,10µM,i
SMILES,IL1B secr inh,S-ASM inh,DT40 TDP1 no CPT,HepG2 viability,TDP1 cell CPT,TGFb inhibitor
Cc1cccc2sc(NC(=O)CCNS(=O)(=O)c3cccs3)nc12,?,i,26µM,i,18µM,i
Cc1nn(Cc2ccccc2Cl)c(C)c1C(=O)N(C)CC(=O)Nc1cccc(F)c1,i,i,16µM,i,?,i
Cc1cccc(-c2nc3scc(CCNS(=O)(=O)c4ccc(F)cc4C)n3n2)c1,nt,nt,16µM,i,?,11µM
Cc1oc(-c2ccccc2NC(=O)c2ccccc2)nc1CNC(=O)C1CC(=O)OC12CCCCC2 (configuration not stated),nt,nt,i,nt,i[9.04 µM],nt
CCOC(=O)C=C(C(=O)OCC)C(=O)OCC,i,i,4.6µM,i,4.6µM,i
CCN1C(=O)N[C@@H](c2cccc(C(F)(F)F)c2)C(C(=O)OC)=C1C,i,i,?,i,16.4µM,i
CCN(CC)S(=O)(=O)c1ccc(N/N=C/c2ccc(OC)c(OC)c2OC)nc1,i,i,18µM,i,?,i
CCOC(=O)C1(C)CCCN(C(=O)Cc2ccc3ccccc3c2)C1 (configuration not stated),i,nt,9.2µM,i,29µM,i
CC(C)NC(=S)NN=C1c2ccccc2-c2ccccc21,i,i,7.3µM,i,23µM,?
O=S1(=O)CCO[C@H]2Cc3ccccc3[C@H]2N1Cc1ccccc1Br,i,i,23µM,i,?,?
CCCCCCNc1nc2c(c(=O)n(C)c(=O)n2C)n1Cc1cccc(C)c1,nt,nt,nt,i,nt,i
NC1=NC[C@@H](Cc2ccc(O)cc2)N1CCc1cccc(F)c1,i,i,i,i,?,i
CC1CCN(C(=O)c2ccc3c(c2)N(Cc2ccccc2F)C(=O)c2ccccc2S3(=O)=O)CC1,nt,nt,?,i,?,?
CCc1ccccc1NC(=O)N1CCCc2ccccc21,i,i,i,i,i,i
COc1ccccc1N1CCN(c2ncnc3n[nH]c(Br)c23)CC1,i,nt,?,nt,?,nt
O=C(Nc1ccc(OC(F)F)c(Cl)c1)c1ccccn1,i,i,?,i,?,i
C[C@H]1O[C@@H](O[C@H]2CC[C@@]3(C)C(CC[C@]4(C)C3C=CC3=C5CC(C)(C)CC[C@]5(CO)[C@H](O)C[C@]34C)[C@]2(C)CO)[C@H](O)[C@@H](O[C@@H]2O[C@H](CO)[C@@H](O)[C@H](O)[C@H]2O)[C@H]1O (some centres not stated),i,i,i,i,i,i
CCn1c2ccccc2c2cc(N=C3SC(CC(=O)Nc4ccccc4OC)C(=O)N3CCOC)ccc21 (configuration not stated),i,i,?,i,?,i
CCOP(=O)(NC12CC3CC(CC(C3)C1)C2)NC12CC3CC(CC(C3)C1)C2,i,i,?,i,?,i
COc1ccc(NC(=O)c2c(NCc3ccc(C)o3)sc3c2CCC(C)C3)c(OC)c1 (configuration not stated),nt,nt,?,i,21µM,?
